Measurements taken from the supplement of paper PMC13380429.
Values without a mark were called inactive.

Test system: Vero E6 infected with SARS-CoV-2
Assay: inhibition of SARS-CoV-2 cytopathic effect; higher = more antiviral protection, active = above 15
Conditions: 48 h

## O=C(Nc1ccc(F)cc1)N1CCc2ccccc2[C@@H]1c1ccc(C(F)(F)F)cc1
1 nM
  inhibition of SARS-CoV-2 cytopathic effect: 0.09%
8.33 nM
  inhibition of SARS-CoV-2 cytopathic effect: -1.41%
100 nM
  inhibition of SARS-CoV-2 cytopathic effect: -0.59%
833.33 nM
  inhibition of SARS-CoV-2 cytopathic effect: -1.97%
10000 nM
  inhibition of SARS-CoV-2 cytopathic effect: -1.53%

## CCCCCCCCCCCCCCCCCCCCCC(=O)O
1 nM
  inhibition of SARS-CoV-2 cytopathic effect: 2.81%
8.33 nM
  inhibition of SARS-CoV-2 cytopathic effect: 2.25%
100 nM
  inhibition of SARS-CoV-2 cytopathic effect: 1.57%
833.33 nM
  inhibition of SARS-CoV-2 cytopathic effect: 0.29%
10000 nM
  inhibition of SARS-CoV-2 cytopathic effect: 1.77%

## CN(C)C/C=C(/c1ccc(Br)cc1)c1cccnc1 [zimelidine]
1 nM
  inhibition of SARS-CoV-2 cytopathic effect: 0.58%
8.33 nM
  inhibition of SARS-CoV-2 cytopathic effect: 1.8%
100 nM
  inhibition of SARS-CoV-2 cytopathic effect: 0.96%
833.33 nM
  inhibition of SARS-CoV-2 cytopathic effect: -1%
10000 nM
  inhibition of SARS-CoV-2 cytopathic effect: -1.69%

## O=C(Nc1ccc([N+](=O)[O-])cc1O)Nc1ccccc1Br
1 nM
  inhibition of SARS-CoV-2 cytopathic effect: 0.2%
8.33 nM
  inhibition of SARS-CoV-2 cytopathic effect: -0.25%
100 nM
  inhibition of SARS-CoV-2 cytopathic effect: -0.6%
833.33 nM
  inhibition of SARS-CoV-2 cytopathic effect: 0.15%
10000 nM
  inhibition of SARS-CoV-2 cytopathic effect: -2.06%

## O=C1O[C@H](CO)[C@@H](O)[C@H](O)[C@H]1O [gluconolactone]
1 nM
  inhibition of SARS-CoV-2 cytopathic effect: -1.05%
8.33 nM
  inhibition of SARS-CoV-2 cytopathic effect: 1.67%
100 nM
  inhibition of SARS-CoV-2 cytopathic effect: -0.14%
833.33 nM
  inhibition of SARS-CoV-2 cytopathic effect: -0.97%
10000 nM
  inhibition of SARS-CoV-2 cytopathic effect: -1.07%

## O=C(COc1ccc(C(=O)c2ccccc2)cc1)NC1CCN(Cc2ccccc2)CC1 [adiporon]
1 nM
  inhibition of SARS-CoV-2 cytopathic effect: -2.19%
8.33 nM
  inhibition of SARS-CoV-2 cytopathic effect: -0.76%
100 nM
  inhibition of SARS-CoV-2 cytopathic effect: 0.29%
833.33 nM
  inhibition of SARS-CoV-2 cytopathic effect: 0.19%
10000 nM
  inhibition of SARS-CoV-2 cytopathic effect: -1.05%

## CCOC(=O)[C@]12CC1/C(=N\O)c1ccccc1O2 (stereo not given in full)
1 nM
  inhibition of SARS-CoV-2 cytopathic effect: 1.49%
8.33 nM
  inhibition of SARS-CoV-2 cytopathic effect: -0.95%
100 nM
  inhibition of SARS-CoV-2 cytopathic effect: -1.19%
833.33 nM
  inhibition of SARS-CoV-2 cytopathic effect: -3.34%
10000 nM
  inhibition of SARS-CoV-2 cytopathic effect: -1.39%

## Cc1ccc2cc(-c3c(C)ccc(C(=O)c4c(-c5ccccc5)n(C)n(-c5ccccc5)c4=O)c3N)ccc2n1
1 nM
  inhibition of SARS-CoV-2 cytopathic effect: -0.74%
8.33 nM
  inhibition of SARS-CoV-2 cytopathic effect: -0.19%
100 nM
  inhibition of SARS-CoV-2 cytopathic effect: -0.14%
833.33 nM
  inhibition of SARS-CoV-2 cytopathic effect: 2.1%
10000 nM
  inhibition of SARS-CoV-2 cytopathic effect: 43.4% (active)
